This excerpt belongs to a sample that is enriched for hits.
FBPA Giardia inh – qHTS Assay for Inhibitors of Fructose-1,6-bisphosphate Aldolase from Giardia Lamblia; actives 0.71% (n = 290,000); A8B2U2; purified Giardia FBPA; AID 2451, 2010; Potency, µM (series often up to 59.6 µM), for the others: at the highest dose activity, negative = inhibition, usual class: inhibitors; further: potency means the concentration at half of the fitted maximal effect; on the % scale 0 is the no-effect control and ±100 the full control effect; nearly all actives have a fitted effect of over 55% in size
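Giardia FBPA (40 nM reagent) was preincubated 10 min at RT with compound (up to 57.5 uM final), then substrate plus GAPDH/TPI/NAD/arsenate coupling system with diaphorase/resazurin was added; resorufin fluorescence (525/598 nm) was read after 20 min.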
Tb PYK inh – qHTS of Trypanosoma Brucei Inhibitors | pyruvate kinase (Trypanosoma brucei), Q57TT1 | TbPYK enzyme, Kinase-Glo Plus ATP luminescence, 45 min | Potency, µM (top dose mostly 76.8 µM), inactives show top-dose activity, negative = inhibition, hits mostly inhibitors | actives 0.12% (n = 410,000) | AID 624173, 2012; further: potency means the concentration at half of the fitted maximal effect; on the % scale 0 is the no-effect control and ±100 the full control effect; nearly all actives have a fitted effect of over 50% in size
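Readout: single end-point luminescence (Kinase-Glo Plus, 10 min). Reaction conditions were TbPYK/substrate plus 130 uM ADP, 45 min at RT, pH 7.2 TEA buffer. No-enzyme wells served as controls, and data were normalized before concentration-response fitting.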
CHX counter – Cycloheximide Counterscreen for Small Molecule Inhibitors of Shiga Toxin; actives 12% (n = 300,000); max response, %; cell reporter, cycloheximide protein synthesis inhibition counterscreen; in the data active means max response mostly above about 13%, no sharp cut-off; inactive means mostly below about 14%; further: read at 38.3 µM for the half of the compounds with a filed dose; 0% is about no effect
Sm TGR block – qHTS Assay for the Inhibitors of Schistosoma Mansoni Peroxiredoxins. Schistosoma mansoni thioredoxin glutathione reductase (TGR), Q962Y6. purified TGR, DTNB reduction, TNB absorbance 405 nm. Potency, µM (series often up to 114 µM), inactives show top-dose activity change, negative = inhibition, usual class: inhibitors. actives 3% (n = 360,000). AID 485364, 2010; further: potency means the concentration at half of the fitted maximal effect; on the % scale 0 is the no-effect control and ±100 the full control effect; nearly all actives have a fitted effect of over 60% in size
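TGR 20 nM + NADPH 100 uM (dispensed conc.), cpd preinc 15 min RT; start with NADPH (500 uM addition) then DTNB (15 mM addition). Kinetic TNB absorbance, 405 nm filter. Four-parameter Hill fit across titration.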
Shiga toxin inh – A qHTS for Small Molecule Inhibitors of Shiga Toxin | inhibition, % at 38.7 µM | actives 9.2% (n = 290,000) | AID 2315, 2010 | Vero cells, Shiga toxin protein synthesis inhibition reporter; in the data active means inhibition mostly above about 28%, no sharp cut-off; inactive means mostly below about 43%; further: 0% is about no effect
LmPK inh – qHTS Assay for Inhibitors of Leishmania Mexicana Pyruvate Kinase (LmPK). Potency, µM (titrated, usually from 57.5 µM), for the others: at the highest dose activity change, negative = inhibition, usual class: inhibitors. purified LmPK, Kinase-Glo ATP luminescence, 1 h. actives 0.37% (n = 290,000). Q27686; further: potency means the concentration at half of the fitted maximal effect; on the % scale 0 is the no-effect control and ±100 the full control effect
Target sequence (Q27686 whole entry, looked up): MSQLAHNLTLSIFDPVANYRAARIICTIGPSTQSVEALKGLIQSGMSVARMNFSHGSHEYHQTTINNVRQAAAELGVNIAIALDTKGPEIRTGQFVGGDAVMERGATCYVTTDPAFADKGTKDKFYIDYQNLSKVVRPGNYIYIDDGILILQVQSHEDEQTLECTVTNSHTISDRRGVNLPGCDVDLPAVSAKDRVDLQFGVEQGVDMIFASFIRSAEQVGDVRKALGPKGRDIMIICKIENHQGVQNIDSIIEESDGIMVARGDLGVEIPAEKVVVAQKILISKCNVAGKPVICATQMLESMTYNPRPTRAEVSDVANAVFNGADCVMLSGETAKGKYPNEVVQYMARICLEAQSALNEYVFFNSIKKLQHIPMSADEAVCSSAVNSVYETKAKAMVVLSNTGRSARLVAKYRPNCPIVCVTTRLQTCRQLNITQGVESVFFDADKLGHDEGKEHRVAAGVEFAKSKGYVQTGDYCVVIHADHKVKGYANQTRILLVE
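Pyruvate kinase activity monitored as ATP production (luciferase luminescence). Conditions: 0.1 nM enzyme, 0.5 mM PEP, 0.1 mM ADP, 1 h, RT; normalized against uninhibited and no-enzyme wells.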
The depositor's hits bear a star; ? = inconclusive; · = no result shown; + = active, no number; [ ] = remark or other dose. Unless noted, the call rests on the fitted dose curve; in most records, active means well fitted curve in the direction sought with a large enough effect; inconclusive means small, poorly fitted or top-dose-only effect, or another doubt; inactive means no such curve, though single readings can be large; an effect the other way counts as inactive or inconclusive.

SMILES	FBPA Giardia inh	Tb PYK inh	CHX counter	Sm TGR block	Shiga toxin inh	LmPK inh
COc1ccc(-c2csc(N(CCCN(C)C)C(=O)c3cccs3)n2)cc1	-11%	-3%	-2	-1%	26	-1%
COc1ccccc1/C=C\C=N\NC(=O)c1ccco1	-12%	1%	39*	-7%	153*	0%
CCOC(=O)C1CCCN(C(=O)c2cccc(S(=O)(=O)N(Cc3ccccc3)c3ccccc3OC)c2)C1 (stereo not given)	·	1%	·	5%	·	·
O=C1NC[C@@H](CCCCN2C[C@H](Cc3ccc(O)cc3)N(CC3CCCCC3)C(=O)C2=O)N(Cc2ccccc2)C1=O	·	4%	·	·	·	·
CCOc1cccc(/C=N/NC(=S)Nc2ccccc2[N+](=O)[O-])c1O	8%	-2%	38*	-19%	154*	2%
CCOc1ccc(/C=N/NC(=O)c2c(-c3ccccc3)noc2C)cc1	4%	0%	-5	-9%	15	4%
O=C(c1csnn1)N1CCC2(CCCN(C(c3ccccc3)c3ccccc3)C2)CC1	-2%	-7%	·	·	·	·
CSc1ccc(S(=O)(=O)NCC(=O)OCC(=O)NCc2cccs2)cc1[N+](=O)[O-]	·	4%	·	-1%	·	·
COc1ccc(/C=N/NC(=O)c2ccccc2)cc1CN1CCN(c2ccc(F)cc2)CC1	2%	-13%	12*	-27%	25	1%
CCN(CC(=O)Nc1cc(Cl)ccc1C)C(=O)C1COc2ccccc2O1 (stereo not given)	·	-4%	·	20µM*	·	·
O=C(Nc1cccc(Cl)c1)N1N=CCC1c1ccccc1 (stereo not given)	-8%	2%	-3	7%	10	4%
Cc1ccc2c(c1)CCCN2N=O	-1%	0%	-3	-8%	19	1%
Cc1ccc(N(NC(=O)C(O)(c2ccccc2)c2ccccc2)C(=O)CCl)cc1	2%	4%	-9	6.3µM*	-9	1%
CCOC(=O)c1sc(NC(=S)NC(=O)c2ccco2)nc1C	-27%	2%	42*	-31%	50	-1%
CC(=O)c1cccc(NC(=O)c2cc3nc(-c4ccc(Br)cc4)cc(C(F)(F)F)n3n2)c1	·	-4%	·	6%	·	·
CCN(CC)c1ccc(NC(=O)c2cccc(OC)c2)c(C)c1	-2%	-16%	17*	-10%	25	-13%
O=C(CN1C(=O)CCC1=O)Nc1nc(-c2cccs2)cs1	-2%	-14%	1	3%	14	6%
Cc1cc(C)c(NC(=O)NC(=O)c2ccc(F)cc2)c(C)n1	0%	-3%	28*	6%	34*	-4%
CCc1ccc(NC(=O)c2ccc3nc(N)sc3c2)cc1	3%	1%	62*	-4%	68*	3%
O=C(Nc1nc2c(s1)CCCC2)c1ccc(Br)o1	-11%	-4%	23*	1%	73*	?
O=C(O)c1cccc(NC(=S)NC(=O)c2ccncc2)c1	-12%	-5%	10	32µM*	8	6%
c1ccc2c(c1)CCN2CCN1CCc2ccccc21	-5%	-3%	11	-27%	27	-2%
O=[N+]([O-])c1ccc(CSc2ccccn2)cc1	1%	11%	39*	-20%	48	0%
CCOC(=O)c1cc(C(=O)OCC)c2cccc(C)n2c1=O	-4%	-2%	-3	41%	-17	-1%
O=C1CSC2=NCN(c3ccc4c(c3)OCO4)CN12	-29%	-16%	35*	?	96*	-2%
SMILES	FBPA Giardia inh	Tb PYK inh	CHX counter	Sm TGR block	Shiga toxin inh	LmPK inh
COc1ccc(C(=O)NCC23C=CC(O2)C2C(=O)N(Cc4ccccc4)C(=O)C23)cc1 (stereo not given)	2%	-2%	-3	3.5µM*	-3	0%
CNc1c([N+](=O)[O-])cnn1-c1ccccc1F	0%	-1%	41*	·	43	1%
CC[C@]12c3[nH]c4cc(CCC(=O)N(C)C)ccc4c3CCN1C(=O)[C@@H](CC(=O)NCc1cccc(C(F)(F)F)c1)C[C@@H]2C(=O)N1CCN(C(=O)C2CC2)CC1	·	-3%	·	·	·	·
CC(C)(C)NC(=O)CN(C(=O)C1CSC(=O)C1)c1ccc2c(c1)OCCO2 (stereo not given)	0%	-4%	36*	1%	34*	-4%
Cc1nc2c3cnn(-c4ccc(C)c(C)c4)c3ncn2n1	3%	-7%	29*	-32%	70*	-14%
CC1Oc2ccccc2N(CC(=O)c2cccc(Cl)c2)C1=O (stereo not given)	1%	-2%	-4	-9%	33	6%
CCOc1ccc2[nH]c(=O)c(CN(Cc3ccco3)C(CC)c3nnnn3Cc3ccccc3)cc2c1 (stereo not given)	-17%	-19%	1	16µM*	24	4%
O=C(COc1cccc(NC(=O)c2cccs2)c1)c1ccc(F)cc1	-5%	-1%	12	-4%	+	0%
COc1ccc(O)c(/C=N/NC(=S)Nc2cccc(S(=O)(=O)N(C)C)c2)c1	-4%	-20%	18*	-7%	13	5%
O=C1CCC(C(=O)N2CCCC2)CN1Cc1cccc(C(F)(F)F)c1 (stereo not given)	-2%	4%	-1	-3%	-6	3%
CCOC(=O)c1sc(NC(NC(=O)c2ccco2)(C(=O)OC)C(F)(F)F)nc1C (stereo not given)	2%	-4%	2	5%	9	2%
COC(=O)c1cc(O)cc(OC)c1Oc1cc(C)cc(O)c1C(=O)O	?	0%	-2	7.1µM*	1	11%
CCC(=O)N1CCN(c2ccc(NC(=O)c3ccco3)cc2)CC1	3%	-5%	28*	-5%	31*	-9%
COc1cccc(NC(=O)c2ccccc2)c1	·	-10%	·	1%	·	·
COc1cccc(-c2nnc(NC(=O)C(C)C)o2)c1	-12%	2%	9	0%	56	3%
Cc1ccc(NC2=CC(=O)c3sc(C)nc3C2=O)cc1	-11%	·	-13	·	-8	·
COc1ccc(/C=C2/SC(=S)N(CCCC(=O)Nc3ccc(O)cc3)C2=O)cc1	-2%	-2%	51*	-2%	94*	8%
CC(=O)NC[C@@H]1CN(c2ccc(N3CCOCC3)c(F)c2)C(=O)O1	·	-6%	·	·	·	·
c1ccc(C(OC2CCCN(CCc3ccc4c(c3)OCO4)C2)c2ccccc2)cc1 (stereo not given)	1%	4%	-4	·	16	·
O=C(NNC(=O)c1ccccc1F)c1ccc2nc[nH]c2c1	·	3%	22*	-17%	68	-8%
O=C(Oc1ccccc1)N1CCC2(CC1)CCN(c1cccc(-c3ccccc3)c1)CC2	2%	-8%	·	·	·	·

From PubChem BioAssay
